JMJD2A Tudor inh = blocks the human JMJD2A Tudor domain. O75164. Potency, µM (highest dose often 114 µM), for inactives: at the top dose activity change, negative = inhibition, most hits filed as inhibitors. hit rate 4.4% among 390,000. AlphaScreen JMJD2A-Tudor / H3K4me3 peptide binding. AID 504339; note: % is set by controls: 0 for no effect and ±100 for the full control effect; nearly all actives have a fitted effect of over 50% in size
BAZ2B inh = blocks human BAZ2B. hit rate 4.4% among 360,000. Potency, µM (doses to about 114 µM), without a hit: at the highest dose activity change, negative = inhibition, usual class: inhibitors. AlphaScreen BAZ2B-H3K14Ac peptide displacement. Q9UIF8; note: % is set by controls: 0 for no effect and ±100 for the full control effect; nearly all actives have a fitted effect of over 60% in size
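Protein-peptide AlphaScreen: BAZ2B 50 nM, b-H3K14Ac 50 nM, 1x PBS pH 7.4 + 0.01% Tween-20. Preincubation 30 min RT; cpd 30 min RT (top 110 uM); beads 20 min RT, light-protected.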
L3MBTL1 block = blocks human L3MBTL1 | hit rate 0.66% among 230,000 | Q9Y468 | Potency, µM (titrated, usually from 57.1 µM), without a hit: at the highest dose activity, negative = inhibition, usual class: inhibitors | AID 485360 | AlphaScreen L3MBTL1–H3K9me1 peptide binding; note: % is set by controls: 0 for no effect and ±100 for the full control effect; nearly all actives have a fitted effect of over 60% in size
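AlphaScreen assay: L3MBTL1 (50 nM final) was preincubated 30 min at room temperature with biotinylated H3(1-15)K9me1 peptide (75 nM final), then 30 min with library compounds; streptavidin donor and nickel chelate acceptor beads (10 ug/mL final) added, 30 min dark.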
Sfp PPTase inh = blocks B. subtilis Sfp PPTase activity; Q9F4F7; Biochemical Sfp PPTase activity, qHTS; Potency, µM, for the others: largest response in the series, negative = inhibition, hits mostly inhibitors; hit rate 3.5% among 310,000; AID 1490;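 note: the enzyme is Sfp with the accession as filed and its product quenches rhodamine fluorescence; 0% = enzyme reaction without inhibitor and -100% = no enzyme wells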
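Fluorescence-quenching assay with 15 nM Sfp, 5 uM rhodamine-CoA and 12.5 uM BHQ-2-labelled ybbR peptide in pH 7.6 Hepes/MgCl2 buffer. Enzyme was pre-incubated with compound for 15 min at room temperature. Rate was taken from the 30-min fluorescence change (525/598 nm).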
HP1b binding inh = inhibitors of HP1-beta chromodomain binding to methylated histone tails; P83916; AlphaScreen HP1-beta / biotin-H3K9me3 peptide binding; Potency, µM (doses to about 114 µM), for inactives: top-dose activity change, negative = inhibition, usual class: inhibitors; hit rate 0.56% among 390,000; AID 540317; note: nearly all actives have a fitted effect of over 70% in size
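HP1-beta protein (50 nM final) preincubated 30 min at room temperature with biotinylated H3(1-18)K9me3 peptide (50 nM) in PBS pH 7.4, 0.01% Tween-20, then compound added for 30 min. AlphaScreen streptavidin donor/nickel chelate acceptor beads (10 ug/mL final), 30 min dark, luminescence read.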
G9a block = inhibitors of human histone lysine methyltransferase G9a. Q96KQ7. G9a H3K9 monomethylation, AlphaScreen, 2 h. Potency, µM (titrated, usually from 102 µM), for the others: top-dose activity, negative = inhibition, actives largely listed as inhibitors. hit rate 8.8% among 350,000; note: % is set by controls: 0 for no effect and ±100 for the full control effect; nearly all actives have a fitted effect of over 75% in size
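Chemiluminescent proximity detection of H3K9 monomethylation, read after 10 min bead incubation in the dark. Reaction: 20 nM G9a, 500 nM biotin-H3K9 peptide, 20 uM SAM cofactor, 2 h, room temperature, following 15 min enzyme-compound preincubation.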
Active calls of the source: *; ? = inconclusive; · = no result shown; [ ] = remark or other dose. Hits are enriched below; roughly 12% of the tested compounds scored in any of these assays. Calls come from the whole dose curve; as a rule, active = well fitted curve in the direction sought with a large enough effect; inconclusive = small, poorly fitted or top-dose-only effect, or another doubt; inactive = no such curve, though single readings can be large; an effect the other way counts as inactive or inconclusive. Potency is the fitted concentration of half-maximal effect.

SMILES	JMJD2A Tudor inh	BAZ2B inh	L3MBTL1 block	Sfp PPTase inh	HP1b binding inh	G9a block
CCOC(=O)C1CCCN(C(=S)Nc2ccc(Nc3ccccc3)cc2)C1 (centres undefined)	56.2µM*	35.5µM*	-13.2%[11.4 µM]	44.7µM*	?	25.1µM*
COc1ccc(-c2cc3ccccc3[nH]2)cc1	7.08µM*	-21.4%	0.5%	4.9%	?	·
COc1ccc2c(c1)Cc1sc(NC(=O)c3ccccc3)nc1-2	-7.6%	-4.7%	·	50.1µM*	25.4%	?
CCOC(=O)c1cc(=O)c2ccc(OCC(=O)Nc3ccccc3)cc2o1	-12.2%	-17.2%	-1.4%	-9.3%	13.3%	17.3%
CC(=Nc1ccccc1)C1=C(O)CC(C)(C)CC1=O	-7.9%	-5.6%	·	6.6%	23.6%	0.4%
COc1ccc(OC)c(C2C=C(C34CC5CC(CC(C5)C3)C4)NC(=S)N2)c1 (centres undefined)	?	31.6µM*	-29.9%	-7.9%	?	?
Cc1ccc(S(=O)(=O)c2nc(-c3cccs3)oc2SCC(=O)Nc2cc(C)cc(C)c2)cc1	-23.9%	-14.9%	·	·	8.3%	?
COc1ccc(C2CC(=O)N(c3ccccc3)C3=C2C(=O)CCC3)cc1 (centres undefined)	-7.3%	-3.4%	3.2%	-8.0%	23.9%	14.1%[12.7 µM]
CCOC(=O)C1CCCN(c2c(C(=O)c3ccc(OCC)cc3)cnc3ccccc23)C1 (centres undefined)	?	-38.7%	·	·	6.0%	?
ClCc1nc2ccccc2c2ccccc12	1.4%	-1.1%	·	6.2%	45.4%	70.8µM*
C[N+]1(CCCCCCC(=O)/C=N/O)CCCCCC1	-5.9%	-28.0%	·	1.3%	22.3%	14.1µM*
CCCS(=O)(=O)c1ncc(Cl)c(C(=O)Nc2c(C(=O)c3ccccc3)oc3ccccc23)n1	-5.2%	0.4%	·	·	53.7%	1.7%[59 µM]
O=C(C=Cc1ccco1)c1ccco1	-21.2%	·	·	·	-0.7%	·
COn1c(SC(C)C)nc2ccccc2c1=O	11.2%	6.9%	-3.3%	-8.8%	14.6%	0.7%[12.7 µM]
Cc1csc(=Nc2ccccc2)n1Cc1ccco1	44.7µM*	63.1µM*	?	-20.1%	?	39.8µM*
CC(NCc1ccc(N(C)C)cc1)C1CC2CCC1C2 (centres undefined)	89.1µM*	?	·	3.9%	-20.8%	50.1µM*
O=C(C1CCC(Cn2c(=O)c3sccc3n(Cc3ccccc3)c2=O)CC1)N1CCCCC1 (centres undefined)	-35.7%	-10.3%	·	·	-9.8%	14.3%[59 µM]
CCN(CC)C(=O)C1CCCN(Cc2ccc(N(C)C)cc2)C1 (centres undefined)	44.7µM*	31.6µM*	-0.8%	-12.1%	?	14.1µM*
CN(C)CCCN(C(=O)c1ccc([N+](=O)[O-])o1)c1nc2cc3c(cc2s1)OCO3	-29.8%	-32.5%	·	-4.5%	0.5%	56.2µM*
Cc1cccn2c(=O)c(C(=O)NCc3ccc(F)cc3)c(O)nc12	-12.7%	3.3%	·	·	45.4%	9.1%[59 µM]
O=C(CSc1nnc(Nc2ccccc2F)s1)Nc1cccc(S(=O)(=O)N2CCCCC2)c1	?	-10.0%	-13.7%	8.8%	6.9%	3.16µM*
Cc1ccc(C)c(N(C(=O)CS(=O)CC(=O)Nc2ccc3c(c2)OCO3)C(C)C(=O)NC2CCCC2)c1 (centres undefined)	-10.8%	-3.8%	-6.7%	13.0%	41.3%	?
Cc1ccc2[nH]c(CSc3nnc(NC(=O)c4ccccc4C)s3)cc(=O)c2c1	-20.8%	56.2µM*	·	·	23.4%[57 µM]	-44.4%[59 µM]
O=S(=O)(Nc1cccc(-c2ccc(N3CCCCCC3)nn2)c1)c1ccc(F)cc1	?	?	·	0.0%	39.4%	4.8%

Screens deposited in PubChem BioAssay by National Center for Advancing Translational Sciences (NCATS).
